An excerpt weighted towards active compounds, which were near 7.4% of everything screened.
Luciferase inh: Firefly luciferase inhibition profiling of diverse chemical library using quantitative high-throughput screening; Luciferin 4-monooxygenase (Photinus pyralis), P08659; purified P. pyralis luciferase, luminescence, biochemical; Potency, µM (doses to about 115 µM), hits mostly inhibitors; actives 2.5% (n = 76,000); AID 1347043, 2019; note: % is set by controls: 0 for no effect and ±100 for the full control effect; nearly all actives have a fitted effect of over 65% in size
Target sequence (P08659 whole entry, looked up): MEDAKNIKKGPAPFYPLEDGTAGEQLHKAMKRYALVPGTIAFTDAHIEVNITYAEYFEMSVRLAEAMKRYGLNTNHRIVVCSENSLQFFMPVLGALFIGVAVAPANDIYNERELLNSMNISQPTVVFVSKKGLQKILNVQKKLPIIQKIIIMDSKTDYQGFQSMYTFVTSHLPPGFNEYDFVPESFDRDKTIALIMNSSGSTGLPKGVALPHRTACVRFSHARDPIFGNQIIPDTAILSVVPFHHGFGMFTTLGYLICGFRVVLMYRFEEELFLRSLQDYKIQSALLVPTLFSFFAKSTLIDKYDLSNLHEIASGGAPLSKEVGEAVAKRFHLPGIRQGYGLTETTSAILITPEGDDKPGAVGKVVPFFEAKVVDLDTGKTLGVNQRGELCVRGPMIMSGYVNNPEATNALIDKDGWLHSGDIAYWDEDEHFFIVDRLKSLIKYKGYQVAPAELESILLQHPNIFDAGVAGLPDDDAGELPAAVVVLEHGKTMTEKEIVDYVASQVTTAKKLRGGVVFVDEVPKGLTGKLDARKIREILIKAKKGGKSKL
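Luminescence read by CCD imager after adding enzyme (10nM final) to wells holding compound, titrated in qHTS. Substrates 10uM each D-luciferin and ATP; buffer 50mM Tris acetate pH 7.5, 10mM Mg acetate, Tween-20, BSA.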
NPR1 antag: Natriuretic polypeptide receptor (hNpr1) antagonism - Primary qHTS | Atrial natriuretic peptide receptor 1 (Homo sapiens), P16066 | HEK293 hNpr1 GloSensor cGMP, ANP-stimulated luminescence | Potency, µM (doses to about 46.3 µM), without a hit: at the top dose activity change, negative = inhibition, hits mostly inhibitors | actives 1.6% (n = 76,000) | AID 1347048, 2019; calls by dose curve; note: % is set by controls: 0 for no effect and ±100 for the full control effect; nearly all actives have a fitted effect of over 60% in size
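HEK293 cells stably expressing human Npr1 and cGMP GloSensor pGS-40F, loaded 2 h with 2% GloSensor reagent, given compound 30 min at room temperature. Luminescence read before and 20 min after 0.1 nM hNppA.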
3T3 cytotox: Cytotoxic Profiling in NIH 3T3 Cell Line of Diverse Libraries Using Quantitative High-Throughput Screening; NIH 3T3 viability, CellTiter-Glo ATP luminescence, 48-72 h; Potency, µM (highest dose often 96.7 µM), inactives show top-dose activity change, negative = cytotoxicity, actives largely listed as inhibitors; actives 4.3% (n = 94,000); AID 1345082, 2018; note: % is set by controls: 0 for no effect and ±100 for the full control effect; nearly all actives have a fitted effect of over 55% in size
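ATP-dependent luminescence (CellTiter-Glo) served as the viability signal for NIH 3T3 cells treated with compound for 48 or 72 hr at 37 °C.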
SNCA expr inhib: Primary qHTS assay for inhibitors of alpha-synuclein gene (SNCA) expression; actives 0.17% (n = 140,000); AID 1671194, 2021; HEK-293 SNCA-luciferase knock-in, luminescence, 24 h; Potency, µM (titrated, usually from 57.2 µM), for the others: at the highest dose activity change, negative = inhibition, actives largely listed as inhibitors;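 note: plate controls were DMSO cells for no effect and cell-free wells for full effect; nearly all actives have a fitted effect of over 45% in size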
HEK cytotox: Cytotoxic Profiling in HEK 293 Cell Line of Diverse Libraries Using Quantitative High-Throughput Screening; HEK 293 viability, ATP luminescence (CellTiter-Glo), 48-72 h; Potency, µM (highest dose often 115 µM), inactives show at the highest dose activity change, negative = cytotoxicity, hits mostly inhibitors; actives 6.6% (n = 94,000); AID 1345083, 2018; note: % is set by controls: 0 for no effect and ±100 for the full control effect; nearly all actives have a fitted effect of over 60% in size
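HEK 293 cells seeded at 250 cells/well were exposed to compound for 48 or 72 hr at 37 degree Celsius. Viability taken as ATP content by CellTiter-Glo luminescence.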
SNCA viab count: GF-AFC viability counterscreen for inhibitors of alpha-synuclein gene (SNCA) expression; Potency, µM (titrated, usually from 57.1 µM), inactives show at the top dose activity change, negative = cytotoxicity, usual class: cytotoxic; AID 1671193, 2021; actives 0.12% (n = 150,000); HEK-293-SNCA-luc viability, GF-AFC fluorescence, 24 h;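 note: 0% = DMSO-treated cells and -100% = medium-only wells without cells; nearly all actives have a fitted effect of over 30% in size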
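Cytotoxicity counterscreen: after 24 h compound treatment of genome-edited SNCA-luciferase HEK-293 cells, live-cell protease substrate GF-AFC read by fluorescence after 30 min; activity scaled between DMSO (0%) and medium-only (-100%), curves Hill-fitted.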
NPR1 antag cnf: Natriuretic polypeptide receptor (hNpr1) antagonism - Confirmation | actives 76% (n = 1,400) | HEK293 hNpr1 cGMP GloSensor luminescence, ANP-stimulated | shares compounds with NPR1 antag | Potency, µM (highest dose often 57.6 µM), without a hit: top-dose activity change, negative = inhibition, actives largely listed as inhibitors; calls by dose curve; note: nearly all actives have a fitted effect of over 70% in size
NPR2 antag: Natriuretic polypeptide receptor (hNpr2) antagonism - Subtype selectivity assay; shares compounds with NPR1 antag; HEK293 hNpr2 GloSensor cGMP luminescence, CNP-stimulated; Potency, µM (highest dose often 57.6 µM), for inactives: top-dose activity change, negative = inhibition, usual class: inhibitors; actives 67% (n = 1,400); calls by dose curve; note: nearly all actives have a fitted effect of over 70% in size
FLuc counter: Natriuretic polypeptide receptor (hNpr1) antagonism - Confirmation firefly luciferase (FLuc) inhibition counterscreen. Potency, µM (series often up to 57.6 µM), inactives show top-dose activity change, negative = inhibition, usual class: inhibitors. shares compounds with NPR1 antag. purified FLuc enzyme, luminescence, Km substrate. actives 0.7% (n = 1,400); note: 0% is about no effect
GloSensor cGMP: Natriuretic polypeptide receptor (hNpr1) antagonism - Counterscreen GloSensor control cell line | AID 1347051, 2019 | Potency, µM (series often up to 57.6 µM), inactives show at the top dose activity change, negative = inhibition, actives largely listed as inhibitors | HEK293 GloSensor cGMP, SNP-stimulated, luminescence | shares compounds with NPR1 antag | actives 69% (n = 1,400); calls by dose curve; note: % is set by controls: 0 for no effect and ±100 for the full control effect; nearly all actives have a fitted effect of over 70% in size
Starred values were filed as active, the others as inactive; i = inactive; ? = inconclusive; . = not tested or not shown; [ ] = dose if it differs, or a comment. Unless noted, calls come from the whole dose curve; as a rule, active = well fitted curve in the direction sought with a large enough effect; inconclusive = small, poorly fitted or top-dose-only effect, or another doubt; inactive = no such curve, though single readings can be large; an effect the other way counts as inactive or inconclusive. Potency is the fitted concentration of half-maximal effect.

SMILES	Luciferase inh	NPR1 antag	3T3 cytotox	SNCA expr inhib	HEK cytotox	SNCA viab count	NPR1 antag cnf	NPR2 antag	FLuc counter	GloSensor cGMP
COc1ccc(C2(C(=O)N3CCC[C@H]3c3nc(-c4ccccc4Cl)no3)CC2)cc1	i	10µM*	?	-3%	?	-13%	22µM*	22µM*	0%	24µM*
CN1CCCC2(CCN(C(=O)CCc3ccccc3O)C2)C1=O (stereo not given)	i	3%	2%	-18%	i	12%	.	.	.	.
COc1ccc(CC(=O)NC2CCN(c3nccc(Nc4ccccc4OC)n3)CC2)cc1	.	.	?	-7%	?	6%	.	.	.	.
CCCS(=O)(=O)N1CCC(N2CC(OCC3CC3)C23CCCCC3)CC1 (stereo not given)	.	.	?	11%	-3%	2%	.	.	.	.
O=C1CCN(Cc2ccc(C(F)(F)F)cc2)CCCC(c2nc(-c3cccnc3)no2)CCN1 (stereo not given)	i	8.9µM*	?	5%	45µM*	-2%	17µM*	17µM*	2%	15µM*
O=C(c1ccncc1)N1CCCN(c2ccnc3ccnn23)CC1	.	.	-30%[138 µM]	13%[87.6 µM]	-20%[172 µM]	0%[87.6 µM]	.	.	.	.
COCC(=O)NC1CCN(c2nccc(Nc3ccccc3Cl)n2)CC1	.	.	?	?	?	11%	.	.	.	.
CSc1ccc(-c2cccc(C(=O)NCC(=O)NCCc3ccc(F)cc3)c2)cc1	.	.	-29%	7%	?	-4%	.	.	.	.
Cc1cc(C)c(CNC(=O)c2cc(-c3ccnn3C)cc3c2OCCN3C)c(=O)[nH]1	i	5%[70.6 µM]	?	18%[87.6 µM]	-30%[172 µM]	1%[87.6 µM]	.	.	.	.
Cc1ccc(S(=O)(=O)NC[C@H]2O[C@H](Cc3cc(-c4cccc(O)c4)on3)CC[C@@H]2O)cc1	i	?	?	?	?	4%	?	?	?	?
COc1cccc(-c2ccc(C(=O)N3CCC(N[S+](=O)([O-])CCC(F)(F)F)CC3)cc2)c1	.	.	?	-18%	?	2%[12.5 µM]	.	.	.	.

Assay outcomes (PubChem)
